From the supplement of paper PMC11417369
The full ranking holds about 25,000 sequences; the median of “ln(normalized median fluorescence intensity)” is about 7.1, and the highest 2% start at about 10. The full list was thinned out, with the highest values kept by preference.

What follows are sequences tested on PfSIP2 AP2 domain 1 (GST-tagged) (assay: gcPBM binding intensity (ln(normalized median fluorescence intensity)); higher = stronger DNA binding).
How it was run: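 For binding intensity, the highest Masliner-normalised natural-log median intensity across replicate spots of either probe orientation was taken. Protein bound to the array was stained with Alexa488 anti-GST antibody and scanned at 488 nm. The protein, GST-tagged P. falciparum DNA-binding domains from E. coli at about 25 μg on average, had been applied for 1 h to an Agilent 4 × 180k array of primer-extended double-stranded 36-bp intergenic genomic probes and negative controls.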

Sequence | gcPBM binding intensity (ln)
TATTAATTATAAGATGCATGTGCAAAAATATGTTCC [TGCATGCA_site51] | 7.6
ATATATTCCATAAAGGTGCTGTTAACGTGTCAACGT [GTGCAC_site9402] | 7.84
CATTTTTTGCTTTCAACACACATACAATATAAATAA [CACACA_site7858] | 7.27
ATAATAAAAAAAAATGCACACATATATATATATATA [CACACA_site8766] | 9.29
ACACATAATATAAAGGTGCTATATTGTATTCATTTT [GTGCAC_site9457] | 8.36
TATATATTAAAAATAGTGCAAAATAATATATATATA [GTGCAC_site9716] | 8.84
CTTATTGATTTAAAAAGTACATATATGTATATACAC [XGTACX_site4072] | 7.05
ATATTATATATATACACACACACATGCATGCACCTA [CACACA_site106] | 11.1
TTCTATTTTTTAAAAGTGCATATTATAAATATATAT | 9.04
TAAAATAATATTTATGTGCACATATAATTATTAATT | 8.71
ATATATTATATTATATGTACTTAAAAAAGTGCAAAG [XGTACX_site318] | 8.67
TATATATTCATAAAGTGTACATGTTTATATATATAT [XGTACX_site7585] | 8.48
AACATACCCATATACACACACACATAAATACAGATA [CACACA_site4744] | 7.3
CATAATATATATTGAGCATGCTACTATTGTTAGAAA [TGCATGCA_site740] | 6.93
TAATAAAAAAAGTGCACACACATAATATATATATAT [CACACA_site3340] | 10.4
AAAAAAAAAAAAAACACACACATGCACCTCATATTA [CACACA_site556] | 11.4
AAAAAAAAAAAAAACACACACATGCACATCATATTA [CACACA_site4467] | 7.43
TTTTTTTTTTTTTGGTGTACCATAGGTAAAATGATT [XGTACX_site8020] | 7.2
TAGGCCTTAAATCGTGTGCACTTTTTTTTTTTTTTT | 10.7
TTTTAAGATATAAATTAATACTTATATATATAGATA [CACACA_negctrl_site22] | 6.75

Sequence | gcPBM binding intensity (ln)
TATATAACCGAGTGCACACACAAAAAAAAAGTGAAC [CACACA_site6806] | 11.1
AACACATAATAAAATTGTACCCAACATTTCTTTTGA [XGTACX_site8061] | 6.96
TTTCTATATAGATTTGCACACATAAAAATGCTTATA [CACACA_site2390] | 7.18
TATGTGTATTTATTTGCATGTTGGTTGTATTTTTTC [TGCATGCA_site479] | 6.93
CATTATGTACAAAAAGTGCAATATATATTAACACTG | 8.23
ATATTTTTATATGAGGTGCATATAATGACAATTAAG | 10.6
AATATATACCAACATAAATATATATATATATATATA [TGCATGCA_negctrl_site334] | 9.89
GTTTGAATATATCAGGTGCATTTATAATTCATATGA | 10.5
TCATTTTAAATATGTGTGCACGTTATAATTTACACA | 9.54
TATTATATTCTGCTTACACACATATATATATATATA [CACACA_site3060] | 9.32
ATTTTTTTTTTTTTTTTTTTTGCACCATAAAATAAT [CACACA_negctrl_site1324] | 11.3
AGTTATTTTTATATTTCACACACATATACTTTTACA [CACACA_site9357] | 7.21
ATGCGTTAATCTATATATATTATGTATAGATTTTCA [CACACA_negctrl_site1650] | 6.81
TATATTTATATATTAGTGCACTTTTTGTTAATTTTT | 10.7
ACATTAAAAAATTGTTTGCACTATATAAAATATTAA [GTGCAC_site9728] | 8.2
AAAATTTATATAGGCACACAAATAAATTAATACATA [CACACA_site1418] | 6.76
AAATGAAAAATAAGGAAAAAAAAAAAAAAAAAAAAA [CACACA_negctrl_site1715] | 6.88
AGACAATTTTTTAGTACACACATATAGATATATAAA [CACACA_site6832] | 7.39
TAAACATAAATATGCACACATATACAGATATTCATA [CACACA_site5471] | 7.04
TGATATTATTATAAGGTGCTTAAAAATAAAGATAAT [GTGCAC_site9539] | 7.78

Sequence | gcPBM binding intensity (ln)
AATTAAAAAATTATCACACATATATATATATATATA [CACACA_site5789] | 9.53
TATATTAACAAAATGGTGCAATAATTTCTATATTAT [GTGCAC_site9857] | 10.4
ATATATATATAAAGTTGTACATTTTTTATTTTTTCA [XGTACX_site7847] | 9.04
TAATAATTTTATAAAGTGCATAAAAATAAAAATTTT | 8.89
AATACAATAAAATAGTGTACATATATATTATGTATA [XGTACX_site8258] | 6.93
TTATCATATCATGGAAGTACAAATAAAATATATAAC [XGTACX_site1608] | 7.24
ATAAATAATAAAAAATGTACACATATAAATATAAAG [XGTACX_site727] | 7.11
TTATTTTAATTTTTGGTGCATATTCAAGTGTACCTT [GTGCAC_site9791] | 9.68
CCATATTTAATAAAATGTACTCATTCTTTTATTTTA [XGTACX_site7802] | 7.11
CTCATTTTGTTAATGGTGCAAAAAAAAAAAAAAAAA | 11
AAAATACGAATATAAACATGCACCATATAGAACAAA [TGCATGCA_site925] | 10.7
ATACATTCAAAATATACACACATATATATATAATAT [CACACA_site950] | 7.13
CGAGCAAGACGGGGTGCACACAAACTAATATGCCGA [CACACA_site7936] | 12.1
TTTATTTTATCATTTGCACACGCACCCAGACATAAA [CACACA_site4347] | 10.8
ATATATTATATATATTTTAAGTAATTTGCAAAAAAT [GTGCAC_negctrl_site361] | 7.01
TATAATAATATAATGGTGCATGTATATAACCATATA | 10.7
TTTTTGTTATTTTTAGTGCACATTTAAGGGTGTATT | 10.4
TTTATATACACACAGAAGAACAGAAATATTATATAT [TGCATGCA_negctrl_site483] | 7.2
ATTGTAAGGAAACACACACACATATATATGTATATA [CACACA_site676] | 7.07
